# Screens (PubChem)
# Hits are enriched below; roughly 4% of the tested compounds scored in any of these assays.
# NLRP3 yeast inh – NALP3 inhibition in yeast; inhibition, % at 10 µM; Yeast reconstituted NLRP3/ASC/caspase-1, beta-gal luminescence, 24 h; 330,000 tested, 0.39% active;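 active = inhibition of 50% or more; inactive = inhibition below 50%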;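 also: plate controls were induced DMSO wells for no effect and uninduced yeast grown without galactose for full effect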
# tim23-1 inh – growth inhibitors of tim23-1 mutant yeast. S. cerevisiae tim23-1 growth, BacTiter-Glo luminescence, 24 h. inhibition, % at 20 µM. 330,000 tested, 1.3% active;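 active = growth inhibition of the mutant yeast at or above 50%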;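 also: temperature-sensitive mutant grown at 25 °C; plate controls were DMSO-treated mutant yeast for no effect and medium wells lacking yeast for full effect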
# NALP1 yeast inh – inhibitors of NALP1 inflammasome in yeast | S. cerevisiae NALP1/ASC/caspase-1 growth, X-gal OD620, 72 h | inhibition, % at 10 µM | AID 2071 | 280,000 tested, 0.61% active; in the data active = inhibition mostly above about 24%, no sharp cut-off; inactive = mostly below about 32%
# tim10-1 inh – growth inhibitors of tim10-1 mutant yeast; 330,000 tested, 2.2% active; AID 463190; inhibition, % at 20 µM; S. cerevisiae tim10-1 ts strain growth, BacTiter-Glo, 24 h;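 active = inhibition of at least 40%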;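 also: mutant grown at 25 °C; 0% = DMSO wells with yeast and 100% = wells holding no yeast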
# TIM10 inh – inhibits growth of TIM10 yeast strain; S. cerevisiae TIM10 strain growth, BacTiter-Glo luminescence, 24 h; inhibition, % at 10 µM; 330,000 tested, 1.4% active;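 active = inhibition of 40% or more at the single tested concentration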;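 also: wild-type TIM10 isogenic control strain grown at permissive 25 °C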
# tim10-1 confirm – confirmation of tim10-1 mutant yeast growth inhibitors. inhibition, % at 20 µM. shares compounds with tim10-1 inh. S. cerevisiae tim10-1 ts strain growth, BacTiter-Glo, 24 h. 7,400 tested, 56% active;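 active = inhibition of yeast growth at or above a set limit in either of two repeat tests at 20 µM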;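 also: tim10-1 mutant grown at permissive 25 °C to find synthetic lethal compounds; 0% = DMSO yeast wells and 100% = medium wells without yeast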
# TIM10 conf – confirmation of TIM10 yeast growth inhibitors; AID 463215; S. cerevisiae tim10 strain growth, BacTiter-Glo luminescence, 24 h; 4,600 tested, 63% active; shares compounds with TIM10 inh; inhibition, % at 10 µM;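 active = inhibition of yeast growth at or above a set limit in either of two replicates at 10 µM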;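 also: this counterscreen used the strain with wild-type TIM10; 0% = yeast with DMSO and 100% = medium wells lacking yeast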
# * = called active by the depositor; i = inactive; . = no result given.
SMILES,NLRP3 yeast inh,tim23-1 inh,NALP1 yeast inh,tim10-1 inh,TIM10 inh,tim10-1 confirm,TIM10 conf
Cc1cc(C)nc(N/N=C/c2ccccc2OCc2ccc(Br)cc2)n1,22.4,24.6,19.1,19.6,34.2,.,.
CCOC(=O)c1c(NC(=O)CN2CCOCC2)sc2c1CC(C)(C)OC2,18.0,-2.9,24.0,-3.2,8.4,.,.
COc1cc(Br)cc(/C=N/NC(=O)Cc2ccccc2)c1O,1.4,36.5,.,2.8,28.8,.,.
OCC1CCCN(c2ncnc3scc(-c4ccccc4)c23)C1 (stereo not given),19.4,32.2,-2.4,-1.8,-7.4,.,.
CCc1cc(-c2n[nH]c(=S)n2Cc2ccccc2)cs1,23.2,38.9,-24.1,42.0*,44.4*,18.8,41.3*
CCc1noc(C)c1C(=O)Nc1ccc(F)c(F)c1,15.4,1.8,.,3.9,12.9,.,.
CCCNS(=O)(=O)c1ccc(OCC(=O)Nc2ccc3c(c2)OCO3)cc1,-4.6,5.6,10.8,8.4,0.1,.,.
Cc1ccc(C(OCC(O)CNCc2ccc(F)cc2)c2ccccc2)cc1 (stereo not given),32.6,39.7,22.3,63.6*,68.1*,74.4*,61.0*
O=C(Nc1ccc(Cl)c(Cl)c1)C1=Cc2ccccc2OC1,-5.1,44.1,5.3,40.4*,49.6*,53.0*,60.2*
CC1CCN(C(=O)COC(=O)c2ccc3c(c2)C(=O)N(Cc2ccco2)C3=O)CC1,-6.8,37.9,.,29.3,17.3,.,.
S=c1[nH]nc(COc2ccccc2)n1/N=C/c1ccc(Br)s1,34.8,43.1,-3.1,47.3*,46.2*,33.8*,49.0*
CC1(C)CC2CC(C)(CN2C(=S)NC(=O)c2ccccc2Cl)C1 (stereo not given),49.5,47.9,37.0,40.7*,41.6*,31.6*,10.2
CCn1cc(C(=O)NCc2ccc3c(c2)OCO3)c(=O)c2cc(F)c(N3CCN(C(=O)c4ccco4)CC3)cc21,21.4,19.8,-3.9,23.5,8.4,.,.
CCSc1nnc(NC(=O)c2nc(-c3ccccc3)n(-c3ccccc3)n2)s1,19.8,49.9,10.3,54.8*,50.9*,52.0*,-21.4
CCCC(=O)NC(=S)Nc1cccc(Cl)c1N1CCCCC1,-30.3,41.8,.,43.5*,50.0*,27.6,36.2*
CCC(c1nnnn1CCc1ccccc1)N1CCN(c2ccc(OC)cc2)CC1 (stereo not given),-25.7,26.2,-10.8,41.0*,43.4*,13.6,23.7
CC(C)NC(=S)N/N=C1\CCCCC1C1CCCCC1 (stereo not given),14.0,46.5,4.4,44.0*,41.8*,31.8*,29.4
C=C1CCC[C@]2(C)C[C@H]3OC(=O)C(CN(Cc4ccc(OC)c(OC)c4)CC(C)O)[C@H]3CC12 (stereo not given in full),-33.9,42.1,-25.1,42.8*,44.3*,39.7*,45.8*
COc1ccc(C2=CC(c3ccco3)n3ncnc3N2)cc1 (stereo not given),27.4,15.1,14.5,24.3,14.9,.,.
COc1ccc(C(=O)Sc2nncc3ccccc23)cc1,-25.2,47.8,1.1,44.9*,41.6*,17.6,41.4*
Cc1ccc(C(=O)NCCOC23CC4CC(CC(C4)C2)C3)cc1,14.9,44.7,18.7,32.9,33.4,.,.
O=C(C1CC1)N1CCc2[nH]c3ccccc3c2C1,19.0,-0.3,-0.1,8.2,-2.4,.,.
Cc1cccc(Oc2cc(NC(=O)c3ccccc3)cc([N+](=O)[O-])c2)c1,19.6,31.3,11.3,44.2*,53.4*,35.5*,2.0
COc1ccc(C2C(=O)N(CCc3ccccc3)CC(=O)N2C2CCCC2)cc1 (stereo not given),6.6,32.5,2.3,44.2*,15.7,29.4*,.
COc1cc2c(cc1OC)CN(C1CC(=O)N(c3c(C)cccc3C)C1=O)CC2 (stereo not given),-1.8,36.1,4.8,39.3,17.5,.,.
SMILES,NLRP3 yeast inh,tim23-1 inh,NALP1 yeast inh,tim10-1 inh,TIM10 inh,tim10-1 confirm,TIM10 conf
Cc1nn(C)c(C)c1NC(=S)Nc1ccc(S(=O)(=O)Nc2ncccn2)cc1,-4.4,-2.1,6.6,-9.7,12.7,.,.
COCc1cc(=O)[nH]c(-c2ccccc2OC(F)(F)F)n1,6.2,-11.4,13.9,-0.3,-1.3,.,.
Nc1cc(OC(=O)c2cccs2)nn1S(=O)(=O)c1ccc(F)cc1,4.5,43.6,13.6,41.2*,52.6*,31.1*,23.1
Cc1ccccc1NC(NC(=O)c1cccs1)C(Cl)(Cl)Cl (stereo not given),-0.7,31.1,14.5,42.5*,47.2*,48.9*,51.4*
Fc1ccc(N2CCN(c3nc(CN4CCOCC4)nc4scc(-c5ccccc5)c34)CC2)cc1,-4.9,48.6,16.3,54.8*,40.5*,33.8*,33.9*
NC(=O)c1cc([N+](=O)[O-])ccc1NCc1ccc(N)cc1,14.3,29.7,.,57.0*,54.0*,48.5*,64.8*
NNc1nc2sc3c(c2c(=O)n1-c1ccccc1)CCCC3,14.9,-12.8,2.4,49.0*,56.9*,39.1*,67.0*
CN(C)CCCN(C(=O)/C=C/c1cccs1)c1nc2ccc(F)cc2s1,32.5,8.5,36.2,20.3,-4.4,.,.
C/C(=N\OCC(=O)NC12CC3CC(CC(C3)C1)C2)c1cc2ccccc2o1,10.3,18.9,28.0,45.2*,40.0*,22.4,36.5*
CCSC(=Nc1ccccc1)N1CCOCC1,16.9,0.2,.,-21.4,-16.0,.,.
O=C(CSc1nnc(-c2cccs2)o1)c1cccs1,5.7,-2.7,23.4,6.9,10.1,.,.
CN1C2CCC1CC(NC(=O)c1cc(Cl)cc3[nH]cnc13)C2 (stereo not given),15.6,8.7,3.4,1.2,-4.6,.,.
Cc1ccc(O)c(CCc2ccc(O)cc2)n1,4.7,17.3,7.6,5.4,-21.0,.,.
Cn1c(=O)c2nc(-c3ccccc3)oc2c2ccccc21,25.6,48.8,6.2,55.1*,58.8*,48.0*,67.5*
c1csc(C2Nc3ccccc3-c3nc4ccccc4n32)c1 (stereo not given),3.6,33.9,67.8,37.6,21.6,.,.
COc1ccccc1CC(=O)N1CCN(c2cccc(C(F)(F)F)c2)CC1,2.8,26.6,2.0,21.4,4.8,.,.
Fc1ccc(-c2ccnc3nc(N4CCN(c5ccccc5)CC4)nn23)cc1,3.6,41.5,-10.0,32.6,23.4,.,.
CCOc1c(Br)cc(C(N)=O)cc1OCc1ccccc1,4.9,27.3,17.7,24.9,8.5,.,.
CCCCOc1ccc(CONS(=O)(=O)c2ccc(NC(C)=O)cc2)cc1Cl,31.3,13.6,11.9,55.3*,62.4*,47.0*,48.1*
COc1cccc(C(=O)NCC(=O)NCc2cc(=O)n(C)c(=O)n2C)c1,-9.9,-13.6,16.6,-3.2,-3.3,.,.
